# Measurements as given in the supplement of paper PMC11417369.
# ± gives the standard deviation of the averaged measurements. Whole data set: some 25,000 sequences, median “ln(normalized median fluorescence intensity)” near 7.9, cut for the highest 2% near 11. The sample holds the highest values, similar sequences and a random draw of the others, so the mix is not that of the screen.
# Tested on: PfAP2-I AP2 domain 3 (GST-tagged)
# Experiment: gcPBM binding intensity (ln(normalized median fluorescence intensity)); higher = stronger DNA binding
# Method in brief: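 For binding intensity, the highest Masliner-normalised natural-log median intensity across replicate spots of either probe orientation was taken. Protein bound to the array was stained with Alexa488 anti-GST antibody and scanned at 488 nm. The protein, GST-tagged P. falciparum DNA-binding domains from E. coli at about 25 μg on average, had been applied for 1 h to an Agilent 4 × 180k array of primer-extended double-stranded 36-bp intergenic genomic probes and negative controls.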
row,Sequence,gcPBM binding intensity (ln)
1,TATATATATATGTAATGTACATAAATTTTATACCTT [XGTACX_site6991],9.27 ± 0.53
2,AGTATAAGCATTATTGTGCACATAATTATAATTTTT,10.6 ± 0.53
3,TATAAATACTAAAAAAGTACAAAATTTCATAAAAAA [XGTACX_site2709],7.82 ± 0.59
4,ATATATATATATATAGTGCATAATGTTTTAATAGAT,11 ± 0.33
5,TGTTATATAATTTAGCGTACAGGTTATAGGACGGAT [XGTACX_site8823],8.5 ± 0.35
6,TTATAATATGGATACACACACATATATAAATATATA [CACACA_site5314],7.68 ± 0.38
7,AATGCACTATTTAAAAGTACACATAAGAAAAGCATA [XGTACX_site1739],9.24 ± 0.28
8,TATATATATATGTGCACACATAATAAAAAAAAAAAT [CACACA_site3831],10.3 ± 0.11
9,ATATATTTATTTTGTGCACACAACGCAAACCTTTTA [CACACA_site3508],10.98 ± 0.092
10,ATGTTAATAACTTGTGGTACTGTTATAATTTAGTAA [XGTACX_site2114],7.71 ± 0.42
11,GAAAATATTATAGCACCACACACTTATTTTATATAT [CACACA_site2265],10.5 ± 0.71
12,CATTATAAAAAATAAAAAAGAAATAATTGTATATGC [CACACA_negctrl_site478],7.77 ± 0.68
13,ATGTGAAAATAAGACACACTCAAAAGGTTTATATTA [CACACA_site4595],7.67 ± 0.43
14,AATTTTTTTTTTTTTTTTTTTTATATATGTGTGTGT [XGTACX_negctrl_site129],7.59 ± 0.28
15,TACTTCATATAATTAGCACACAATAATTTCTCATTT [CACACA_site2872],8.31 ± 0.45
16,TTATATCAAGGGAATGCATGCATATCGTTTTGTATT [TGCATGCA_site327],7.68 ± 0.88
17,TTCAATAGTAAGTATACACACATATATATATATAAA [CACACA_site2687],7.82 ± 0.47
18,TACACATAATATAATGCATGTGTGATGTATGTTTAA [TGCATGCA_site697],8.09 ± 0.66
19,TCGTGCATAAATCATACACACACACCGATATATATA [CACACA_site8767],11.3 ± 0.67
20,TAAATTTATGGACACACACACATATATATATATATA [CACACA_site4620],9.45 ± 0.35
21,GGTATTTATGGACGCGTGCACACACATATGAACAAA,9.9 ± 0.14
22,GATTATTTCTAAAAAGTGCATATTTAAAAATCTCCT,9.815 ± 0.035
23,TATATATGTTTATGTAGTACTATATATCCCTTTCTT [XGTACX_site7049],7.61 ± 0.53
24,GTTATATTTAAAATAGTGCAATAAAAATAATAATAT,11.4 ± 0.67
25,ATATAATAAATGTAGGTGCATAAAAATATTTTGTTA [GTGCAC_site9780],11 ± 0.45

row,Sequence,gcPBM binding intensity (ln)
1,ATATGTACGCAAGGTGCACACTGGTGCATTAAAAAA [CACACA_site1801],12.1 ± 0.21
2,TTTCTTTCTTTCTTTTTTTAAATATTTTTTAAAAAT [TGCATGCA_negctrl_site206],7.98 ± 0.62
3,TTTTAATATATAGAGTAACAAATTTGTCTATTAATA [CACACA_negctrl_site1495],7.5 ± 0.58
4,TTTTTTCTTTTCAAGGTGCTTTATAAGAAAAAGGGA [GTGCAC_site9858],11.1 ± 0.89
5,AAATATTATTGACGATGTACTTCTATTCATAAGTAT [XGTACX_site3964],7.55 ± 0.5
6,TATAATTTTTTTTGGGTGCTTGGGTAAATTTTATTA,8.34 ± 0.42
7,TCTTTCAATATTAATGCATGTTAATAATAAATTTTA [TGCATGCA_site448],7.96 ± 0.57
8,AACATATTGGATTTAGTGCACATATATATCATAATA,11.5 ± 0.29
9,CCATGATTATTAGATTGTACATAACATACAAATTGA [XGTACX_site314],7.68 ± 0.45
10,ATATATATATATAATGCACACATTATAAATTATGTA [CACACA_site5802],11.1 ± 0.26
11,TATATATATATATAAGTGCATATAAAAATCGTTCGT,10.3 ± 0.11
12,TGGAAACAATGACACACACACAAAAAAAAAAAAAAA [CACACA_site7494],7.97 ± 0.56
13,ATCGTGTTAAATGTTGTGCACATATAAATTACAAAA [GTGCAC_site9822],10.605 ± 0.007
14,TTTTCTTTTTTTTTTGTGCACATAATATATAATTAT,10.8 ± 0.14
15,TATATTTAGAGAGAGACACACAAAGGGACTTACACA [CACACA_site2545],7.82 ± 0.71
16,AATATAATATAATGCACACATAAACAAAAAAAAAAT [CACACA_site1304],10.9 ± 0.96
17,GGTGCACCCATATACACACACAAATACAATGATAAA [CACACA_site1132],9.99 ± 0.56
18,ATTTTCATGATAAAGGTGCAATTATTTTTATAAGAA,10.9 ± 0.53
19,TTCTATATATTATATGCATGTAAAACATATTAAAAT [TGCATGCA_site662],7.93 ± 0.61
20,AGGATATATAATTAAGTGCATTAATTCAAAATAAAA [GTGCAC_site9702],11.5 ± 0.54
21,ATATGTGTGTGTATTTGTACCCAATTTTTATATATA [XGTACX_site4948],8.29 ± 0.43
22,ACTTAATTTTTTTATTGTACATGTAAATGAGGGAAA [XGTACX_site6305],8.25 ± 0.26
23,CTGTACACTTAAACGGTGCAAAAAGAAAAAAAAGAA,11 ± 0.38
24,ATGGATTATTTTTAAACATGCAGTAGTGATGAAAAA [TGCATGCA_site346],8.36 ± 0.53
25,AAGATAAAATTATGCACACATACGAATAATTTTAAA [CACACA_site1705],9.79 ± 0.39

row,Sequence,gcPBM binding intensity (ln)
1,ATAAAAATAAAAAGTGTGCACACAAAAATATATATA [GTGCAC_site9931],9.96 ± 0.33
2,ATTGTTATTTATTGTGTGCGCATTAATACATACATA [GTGCAC_site9982],8.95 ± 0.41
3,TCTTTTTTTTTTATTTGTACTTATTTTTTTCAAAAA [XGTACX_site3403],8.24 ± 0.51
4,AATATAACTTTTTGCACACTTAATTTTTTTTTTTAA [CACACA_site3365],9.79 ± 0.11
5,TTTAATTTTCGGTGTGCACACAACTATGAGTTTTTA [CACACA_site3034],9.565 ± 0.035
6,TCTATTTTTTATATGGTGCATTGTTCTTATTAATAT [GTGCAC_site9392],10.8 ± 0.71
7,AATTTATTAAAAAAATGTACTTATTTTTTTGTATAA [XGTACX_site5844],7.61 ± 0.11
8,GTTATAACTCAAATATGTACATATTATAAAACATAT [XGTACX_site6693],7.92 ± 0.47
9,ATTCTTAAAAAATAAGTGCAAAATAATTAAATAAAT,10.23 ± 0.014
10,ATTATTATATATATAACACACATAATTATATACTTA [CACACA_site1563],7.89 ± 0.38
11,AAAATATAATATAATGCACACATAAAAAAAAAAAAA [CACACA_site7989],11.1 ± 0.49
12,GAAATAAAAAGAAATGCATGTAATTTTTTTTTTTTT [TGCATGCA_site928],7.61 ± 0.83
13,TTTAAATATAATTGGAGTACTTATAATATATATATA [XGTACX_site7247],8.97 ± 0.12
14,AGTACATTTTTGTGTGTGCACTAATATTATATACTT [GTGCAC_site9568],11.3 ± 0.62
15,ACATATAAATATTGTGTGCACACACATAATATATAT,10.2 ± 0.18
16,ATTTCTTTTTTATTGAGTACATATGACCATGTTCAA [XGTACX_site5365],8.14 ± 0.38
17,AAATGAATATTCATAGTGCAATATATAAATGAAAAT,11 ± 0.38
18,TGTAAAATATAAAAAGTGCATTTCTTTTAATATGAT,9.96 ± 0.19
19,AACAAACAAATAGTTTATTTTGATTTTTTTAAAAAT [CACACA_negctrl_site693],7.36 ± 0.65
20,GATAGATAATATTTTAGTACATAAACAATTAAATAT [XGTACX_site4125],7.91 ± 0.44
21,CTTAAACTTTTAAATACACACATACAGACATACACA [CACACA_site6401],8.055 ± 0.021
22,TATGCAATAAAATATACACACAATATACTTATATAT [CACACA_site7691],7.87 ± 0.4
23,AGTAATAGTTTGTGCACACTCAAGTATATCATAGAT [CACACA_site6082],11 ± 0.23
24,AATAAAAATTTACTTTGTACACATATTAAATTCAAT [XGTACX_site1957],7.83 ± 0.15
25,AAAAAGGTTAAGGTAGTGCATAATAAAGAATATTAA,11 ± 0.45

row,Sequence,gcPBM binding intensity (ln)
1,ATACCTATTTGATGAGTGCATTATCCAATATATGTA,11.3 ± 0.65
2,GTAGACATTATAATGGTGCAAAAAAATTAACAAAAA [GTGCAC_site9891],10.9 ± 0.3
3,TAAATATAAAAATGCACACACACAAAAAAAAAAAAA [CACACA_site895],8.88 ± 0.085
4,GTACACCTATAATATACACACAACAAATATGCACAT [CACACA_site6603],9.64 ± 0.39
5,TTATTATTATATGAATGTACTTAAAAATACATTTTG [XGTACX_site2959],7.43 ± 0.49
6,CATGAGGTATAAAAGGTGCAAATTAATGAGAACATT,11.1 ± 0.36
7,ATTAATAATCGAAAGGTGCACTTTGATTTGATAACA,11.2 ± 0.3
8,ATTAATTAAAATAGTTGTACAATCAAAAAAACAAAA [XGTACX_site7660],8.15 ± 0.64
9,ATGTTACACCGACACACACACATAAAAAAACAAAAA [CACACA_site5750],8.15 ± 0.34
10,TGTTGGCAGGTGAATGCATGCATATAAGTCTATCTG [TGCATGCA_site781],8.02 ± 1.1
11,ATATAGATCTACACTGCACACATTTTTAACACTGCT [CACACA_site1882],9.04 ± 0.5
12,ATTTTATATACAAAATGTACATATTTATTATATATG [XGTACX_site6732],7.74 ± 0.5
13,TGAAAATATATAACGCGTACAAAAAGGAAATACAAT [XGTACX_site3534],8.38 ± 0.64
14,GTTTCCTTAATATTCACACACATATATATAATATAT [CACACA_site1856],8.22 ± 0.54
15,ATAAAATATAAAAACGCACACAATTATAAGGGTGTA [CACACA_site177],7.95 ± 0.35
16,AGAAACCTTGTTAGTTAGCATATATATATATATATA [CACACA_negctrl_site372],9.46 ± 0.46
17,TAAATAAATAAAAATAGTACATAATTATTATTATTA [XGTACX_site4981],7.42 ± 0.22
18,TATATTATTTATTTTTGTACATATTATGAATGAATA [XGTACX_site3971],7.73 ± 0.33
19,TTTTTAATTTTGTGGGTGCTTTCGTGTTATTATATA,9.415 ± 0.021
20,CTTAATAAGAATAAATGTACAAGGGATAAAAAATTT [XGTACX_site3213],8.02 ± 0.73
21,TTAATATTAATATATTGTACATATATGCACATATTT [XGTACX_site6569],9.1 ± 0.18
22,ATATATAACGGGCACACACACATTTACGTATGAATA [CACACA_site1833],8.31 ± 0.49
23,TAATATATGTATTGCACACCTATAACCATTATTTCT [CACACA_site1498],10.2 ± 0.38
24,AATATATATATATGTGCACACATATATAATATGTAT [CACACA_site716],9.2 ± 0.58
